{"source": "PubChem BioAssay AID504848", "about": "(National Center for Advancing Translational Sciences (NCATS), 2011)", "note": "Out of some 2,300 compounds screened, about 1,400 (61%) were called active. About 29% were inconclusive and are not listed. The set was probably picked from earlier hits. The list shows a part of the results. A number with no mark means an inactive call. Calls come from the whole dose curve; as a rule, active = well fitted inhibition curve with a large enough effect; inconclusive = small, poorly fitted or top-dose-only effect, or effect the other way; inactive = no such curve, though single readings can be large or run the other way. % is set by controls: 0 for no effect and ±100 for the full control effect; potency is the fitted concentration of half-maximal effect."}
{"assay": "Confirmation screen for delayed death inhibitors of the malarial parasite plastid, 96 hour incubation; note: nearly all actives have a fitted effect of over 60% in size", "settings": "P. falciparum luciferase growth in erythrocytes; series mostly up to 28.7 µM; activity change, negative = inhibition: at the top concentration", "summary_of_the_method": "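Erythrocytes infected with luciferase-expressing P. falciparum (2% hematocrit, 0.1% parasitemia final) in RPMI 1640 with 0.5% Albumax, exposed to compounds 96 h at 37 C, 5% CO2. Growth inhibition read as decreased luciferase luminescence.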", "units": {"activity change, negative = inhibition": "%"}}
{"smiles": "CCC(=O)NCCc1cc2ccc(C)cc2[nH]c1=O", "activity change, negative = inhibition": 1.76}
{"smiles": "Fc1ccc2cnc(-c3ccccc3)c(-c3ccc(C(F)(F)F)cc3)c2c1", "Potency": "14.1 µM (active)"}
{"smiles": "O=[N+]([O-])c1ccc(Sc2cccc3cccnc23)c([N+](=O)[O-])c1", "Potency": "2.82 µM (active)"}
{"smiles": "Cc1cc(NC(=O)COC(=O)c2ccccc2S(=O)(=O)N(C)c2ccccc2)no1", "Potency": "7.94 µM (active)"}
{"smiles": "COc1ccc(CN(C(=O)c2oc3ccc(F)cc3c2C)C2CCS(=O)(=O)C2)cc1", "note": "(centres undefined)", "Potency": "14.1 µM (active)"}
{"smiles": "CCOCCCNC(=O)/C(C#N)=C/c1ccc(-c2ccc(S(=O)(=O)N3CCOCC3)cc2)o1", "Potency": "11.2 µM (active)"}
{"smiles": "CCOC(=O)C(=Cc1ccc(Br)cc1)C(=O)OCC", "Potency": "7.94 µM (active)"}
{"smiles": "CC(NC(=O)CCl)c1ccccc1Br", "note": "(centres undefined)", "Potency": "0.794 µM (active)"}
{"smiles": "COc1ccccc1-n1nnnc1S(=O)(=O)Cc1ccc(Cl)cc1", "Potency": "7.08 µM (active)"}
{"smiles": "Cc1cnc(CNC(=O)c2ccc3oc(Cc4ccc(Cl)cc4)nc3c2)cn1", "Potency": "12.6 µM (active)"}
{"smiles": "Cc1coc2cc3oc(=O)c(CCC(=O)NCCCn4ccnc4)c(C)c3cc12", "Potency": "12.6 µM (active)"}
{"smiles": "Cc1cccc(NC(=O)COC(=O)c2cccc3c2C(=O)c2ccccc2C3=O)c1C", "Potency": "12.6 µM (active)"}
{"smiles": "CC(C)NC(=O)c1onc(CSc2cccc(F)c2)c1C(=O)O", "activity change, negative = inhibition": -23.2}
{"smiles": "Cc1cc(C)cc(NC(=O)C2C3C=CC4(O3)C2C(=O)N(CCCN2CCCC2)C4C(=O)NC2CCCC(C)C2C)c1", "note": "(centres undefined)", "Potency": "12.6 µM (active)"}
{"smiles": "O=C(O)CCn1c(-c2ccccc2)cc2c1CCCC2=O", "activity change, negative = inhibition": -11.5}
{"smiles": "CCc1ccc(-c2nc3ccc(Br)cc3c(C(=O)O)c2C)s1", "activity change, negative = inhibition": -11.4}
{"smiles": "COc1ccc(C(=O)CSc2nnc(C3CCCCC3)n2N)c(OC)c1", "Potency": "3.16 µM (active)"}
{"smiles": "CCOC(=O)CCC(=O)Nc1ncnc2c1C(c1ccccc1)c1c(ccc3ccccc13)O2", "note": "(centres undefined)", "Potency": "7.94 µM (active)"}
{"smiles": "O=C(/C=C/c1c(F)cccc1Cl)c1ccc(O)cc1", "Potency": "12.6 µM (active)"}
{"smiles": "CCOc1ccc(N(C)C(=O)CCc2nnc3ccc(N4CCCCC4)nn23)cc1", "Potency": "7.94 µM (active)"}
{"smiles": "Cn1c(=O)c2c([nH]c(=O)n2C)n(C)c1=O", "activity change, negative = inhibition": -20.4}
{"smiles": "O=S(=O)(c1ccc(OCc2ccc(Br)cc2)cc1)N1CCOCC1", "Potency": "8.91 µM (active)"}
{"smiles": "Cn1nnnc1Sc1ncnc2scc(-c3ccsc3)c12", "Potency": "3.98 µM (active)"}
{"smiles": "N=c1c2c3c(sc2ncn1Cc1ccccc1)CCCC3", "activity change, negative = inhibition": -12.3}
{"smiles": "COc1ccc(C(=O)/C=C/c2ccccc2)c(OC)c1", "Potency": "7.94 µM (active)"}
{"smiles": "CCCNC(=O)COC(=O)c1ccccc1C(=O)c1ccc(Cl)c([N+](=O)[O-])c1", "Potency": "10 µM (active)"}
{"smiles": "O=C(NCc1ccco1)c1cc2sccc2n1Cc1ccc(F)cc1", "Potency": "11.2 µM (active)"}
{"smiles": "COc1ccccc1OCC(=O)NNc1c2ccccc2nc2ccccc12", "Potency": "5.01 µM (active)"}
{"smiles": "CCOc1ccc(NC(=O)CC2C(=O)N(c3ccccc3)C(=O)N2CCOC)cc1", "note": "(centres undefined)", "activity change, negative = inhibition": -4.39}
{"smiles": "COc1ccc(S(=O)(=O)N2CCCN(S(=O)(=O)c3ccc(OC)c(C)c3)CC2)cc1C", "Potency": "12.6 µM (active)"}
{"smiles": "COc1ccc(-c2c(-c3cc(OC)cc(OC)c3)n(C)c3ccc(-c4ccc5[nH]ccc5c4)cc23)cc1", "Potency": "6.31 µM (active)"}
{"smiles": "CCCn1cc(S(=O)(=O)c2ccc(Cl)cc2)c(=O)c2cc(OC)ccc21", "Potency": "11.2 µM (active)"}
{"smiles": "COC(=O)Nc1ccc2c(c1)N(C(=O)CCCl)c1ccccc1S2", "Potency": "12.6 µM (active)"}
{"smiles": "O=S(=O)(c1cnc[nH]1)N1CCN(C(c2ccc(F)cc2)c2ccc(F)cc2)CC1", "Potency": "11.2 µM (active)"}
{"smiles": "CC(C)CN1C2CCCC1CC(NC(=S)NCc1ccco1)C2", "note": "(centres undefined)", "Potency": "10 µM (active)"}
{"smiles": "CC(=O)c1ccc(NC(=S)Nc2ccc3cn[nH]c3c2)cc1", "activity change, negative = inhibition": 0.644}
{"smiles": "O=C(CNC(=O)c1cccc(S(=O)(=O)N2CCc3ccccc32)c1)Nc1ccc(F)c(F)c1F", "Potency": "11.2 µM (active)"}
{"smiles": "CCOC(=O)c1c(-c2cccc(C)c2)csc1NC(=O)c1c(-c2ccccc2)noc1C", "Potency": "8.91 µM (active)"}
{"smiles": "C#CCOCCOCCOCCNc1nc(N2CCN(C(=O)Cn3cc(CCCCN)nn3)CC2)nc(N2CCN(C(=O)[C@H](C)n3cc(CCCN=C(N)N)nn3)CC2)n1", "Potency": "1 µM (active)"}
{"smiles": "COc1ccccc1NS(=O)(=O)c1ccc2oc(SCc3ccc(C#N)cc3)nc2c1", "Potency": "12.6 µM (active)"}
{"smiles": "Cc1c(CC(=O)N2C[C@H]3C[C@@H](C2)c2cccc(=O)n2C3)c(=O)oc2cc3occ(C(C)(C)C)c3cc12", "Potency": "12.6 µM (active)"}
{"smiles": "CN1CCN(c2ncnc3c2c(-c2ccccc2)cn3-c2ccc(F)cc2)CC1", "Potency": "11.2 µM (active)"}
{"smiles": "CCC(CC)N1CCN(Cc2nc3ccc([N+](=O)[O-])cc3c(=O)n2-c2ccccc2F)CC1", "activity change, negative = inhibition": -22.7}
{"smiles": "COc1cc2c(cc1OC)CN(CC(=O)Nc1ccc(S(=O)(=O)N3CCCC3)cc1)CC2", "Potency": "15.8 µM (active)"}
{"smiles": "CC(C)C(=O)NC(=S)Nc1ccc(S(=O)(=O)NC2CCCCC2)cc1", "activity change, negative = inhibition": -50.8}
{"smiles": "CC1CCC/C=C/C(=O)c2c(O)cc(O)cc2CC(=O)O1", "note": "(centres undefined)", "Potency": "5.01 µM (active)"}
{"smiles": "CCOC(=O)C(Cc1ccccc1)C(=O)Nc1cccc2ccccc12", "note": "(centres undefined)", "Potency": "5.01 µM (active)"}
{"smiles": "Cc1cc(C(=O)N(C)CC2CCCN(CCc3ccc(F)cc3)C2)c(C)o1", "note": "(centres undefined)", "Potency": "14.1 µM (active)"}
{"smiles": "O=C(NC(=C(Cl)Cl)S(=O)(=O)c1ccc(Cl)cc1)c1ccccc1", "activity change, negative = inhibition": -22.7}
{"smiles": "O=C(CCN1CCN(S(=O)(=O)c2cccc([N+](=O)[O-])c2)CC1)Nc1ccccc1F", "Potency": "10 µM (active)"}
{"smiles": "Cc1cc(C(C)(C)C)cc(C)c1CCNC(=O)c1ccc[n+]([O-])c1", "Potency": "12.6 µM (active)"}
{"smiles": "N=C1S/C(=C\\c2ccco2)C(=O)N1c1nccs1", "Potency": "12.6 µM (active)"}
{"smiles": "O=C1C(=O)c2ccccc2C(O)=C1c1cccc([N+](=O)[O-])c1", "Potency": "10 µM (active)"}
{"smiles": "CCOc1ccc(S(=O)(=O)N2CCCC(C(=O)NC3CC3)C2)cc1Cl", "note": "(centres undefined)", "Potency": "10 µM (active)"}
{"smiles": "CC(=O)/C(C#N)=C1\\NC(=O)C(Cc2cc(Cl)ccc2Cl)S1", "note": "(centres undefined)", "Potency": "14.1 µM (active)"}
{"smiles": "CC(C)(C(=O)N[C@H](CO)c1ccccc1)C(=O)N[C@H](CO)c1ccccc1", "activity change, negative = inhibition": -4.34}
{"smiles": "Cc1cc(C)nc(SCc2nnc(SCC(=O)Nc3nc(-c4ccccc4)cs3)n2C)n1", "Potency": "14.1 µM (active)"}
{"smiles": "CCOC(=O)C(C(=O)OCC)C(Nc1cccc(Br)c1)c1ccccc1", "note": "(centres undefined)", "Potency": "10 µM (active)"}
{"smiles": "CC[C@@H]1CC=C[C@H]2[C@H]1C(=O)N(Cc1ccccc1)[C@H]2c1ccoc1", "Potency": "7.08 µM (active)"}
{"smiles": "N#Cc1c(N2C(=O)Nc3ccccc3N2O)sc2c1CCCCCC2", "Potency": "14.1 µM (active)"}
{"smiles": "CN(C)S(=O)(=O)c1cccc(NC(=O)CSc2cccc3cccnc23)c1", "Potency": "7.94 µM (active)"}
{"smiles": "COc1cccc(CNc2cc(C)ccn2)c1O", "Potency": "7.94 µM (active)"}
{"smiles": "COC(=O)[C@H](Cc1ccccc1)N(C)S(=O)(=O)c1cccc(S(=O)(=O)N(C)[C@@H](Cc2ccccc2)C(=O)OC)c1", "Potency": "14.1 µM (active)"}
{"smiles": "O=C(NC1CCC1)C1CCC(=O)N(Cc2ccccc2F)C1", "note": "(centres undefined)", "activity change, negative = inhibition": -10.3}
{"smiles": "CCOC(=O)CSc1nc2sc3c(c2c(=O)n1C1CCCCC1)CCN(C)C3", "Potency": "2 µM (active)"}
{"smiles": "Clc1cccc(OCCCCCN2CCOCC2)c1", "activity change, negative = inhibition": -30}
{"smiles": "Cc1ccccc1C(=O)Nc1ccc2c(c1)CCCN2C(=O)c1cccs1", "Potency": "12.6 µM (active)"}
{"smiles": "O=C(NC(=S)Nc1nc(-c2ccccc2)cs1)c1cccnc1", "Potency": "12.6 µM (active)"}
{"smiles": "CCC1CN(C(=O)N2CCC(C(=O)NCc3cccc(OC)c3OC)CC2)c2cc(C)ccc2O1", "note": "(centres undefined)", "Potency": "11.2 µM (active)"}
{"smiles": "Cc1ccc(Cn2c(C)nc3c(c2=O)c2nc4ccccc4nc2n3Cc2ccco2)cc1", "Potency": "5.01 µM (active)"}
{"smiles": "CCOc1ccc(C(=O)Nc2ccc(N3CCN(C)CC3)cc2)cc1", "Potency": "15.8 µM (active)"}
{"smiles": "CCN(CC(=O)Nc1c(F)cccc1F)C(=O)c1ccc(S(=O)(=O)NCc2ccco2)cc1", "activity change, negative = inhibition": -12.1}
{"smiles": "COc1ccc(OC)c(NC(=O)c2ccccc2N(C)S(=O)(=O)c2ccc(C)cc2)c1", "Potency": "15.8 µM (active)"}
{"smiles": "CSc1ccc(CNC(=O)C(C)n2nc(C)c3c(C)n(-c4ccccc4)nc3c2=O)cc1", "note": "(centres undefined)", "Potency": "11.2 µM (active)"}
{"smiles": "CC(=O)N1c2ccc(S(=O)(=O)NCCC(=O)NC3CCCC(C)C3C)cc2CC1C", "note": "(centres undefined)", "Potency": "14.1 µM (active)"}
{"smiles": "Nc1ccccc1SSc1ccccc1N", "Potency": "7.94 µM (active)"}
{"smiles": "Cc1ccc(C(=O)NCCc2nnc3ccc(SCC(=O)NCc4ccc(F)cc4)nn23)cc1", "Potency": "7.94 µM (active)"}
{"smiles": "CCOc1cccc2sc(NC(=O)CCS(=O)(=O)c3ccccc3)nc12", "Potency": "5.62 µM (active)"}
{"smiles": "O=S(=O)(c1ccc(SCCO)nc1)N1CCOCC1", "activity change, negative = inhibition": 5.43}
{"smiles": "COC(=O)c1c(NC(=O)c2ccco2)sc2c1CC(C)(C)NC2(C)C", "Potency": "14.1 µM (active)"}
{"smiles": "CCOC(=O)c1c(NC(=O)CSc2ccccc2C(=O)O)sc(C)c1C", "activity change, negative = inhibition": -10}
{"smiles": "Cc1ccc(C(=O)C(C(=O)/C=C/c2ccccc2)=C2SCCCS2)cc1", "Potency": "7.94 µM (active)"}
{"smiles": "O=C(Nc1ccccc1SCC1CSc2nc3ccccc3c(=O)n21)c1ccccc1Cl", "note": "(centres undefined)", "Potency": "11.2 µM (active)"}
{"smiles": "CO[C@H]1[C@H](O[C@H]2O[C@@H](C)[C@@H](O[C@@H]3C[C@](C)(O)[C@H](O)[C@H](C)O3)[C@@H](N(C)C)[C@@H]2O)[C@@H](CC=O)C[C@@H](C)[C@@H](O[C@H]2CC[C@H](N(C)C)[C@H](C)O2)/C=C\\C=C/C[C@@H](C)OC(=O)C[C@H]1O", "Potency": "2.51 µM (active)"}
{"smiles": "CO[C@H]1OC2O[C@@]3(C)CC[C@H]4[C@H](C)CC[C@@H]([C@H]1C)[C@@]24OO3", "note": "(some centres undefined)", "Potency": "0.0631 µM (active)"}
{"smiles": "COc1ccc(CN(C(=O)/C=C/C(=O)c2ccc(OC)cc2O)C(C(=O)NC2CCCCC2)c2ccncc2)cc1", "note": "(centres undefined)", "Potency": "6.31 µM (active)"}
{"smiles": "COCCN(C(=O)CCCC(=O)Nc1ccccn1)C(C(=O)NC1CCCCC1)c1ccc(C)cc1", "note": "(centres undefined)", "Potency": "10 µM (active)"}
{"smiles": "Cn1nccc1C(=O)N1CCc2c([nH]c3ccccc23)C1c1ccc(F)cc1", "note": "(centres undefined)", "Potency": "6.31 µM (active)"}
{"smiles": "Cc1cccc[n+]1CC(=O)Nc1ccc([N+](=O)[O-])cc1", "Potency": "12.6 µM (active)"}
